Experimental findings from article PMC11006913 are described below.

Positions count from the first letter of the chain named.

What all share (assay): PBM; 200 nM protein, PBS
Details in all cases: dsDNA, one strand shown

Experiment [1] has as its target HOXC10 (Homo sapiens, UniProt Q9NYD6 254-340).
The target in experiment [2] is ALX4 (Homo sapiens, UniProt Q9H161 200-286).
Experiment [3] addresses ALX4 (Homo sapiens, UniProt Q9H161 200-286, Q225E).
Experiment [4] deals with HOXC10 (Homo sapiens, UniProt Q9NYD6 254-340, K271E).
Chain of HOXC10 (Homo sapiens, UniProt Q9NYD6 254-340, K271E) (Q9NYD6 254-340 K271E): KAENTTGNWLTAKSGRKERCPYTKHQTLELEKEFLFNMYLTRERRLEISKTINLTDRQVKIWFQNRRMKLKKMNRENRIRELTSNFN
Experiment [5] addresses HOXB6 (Homo sapiens, UniProt P17509 132-218, K202E).
The target of experiment [6] is PROP1 (Homo sapiens, UniProt O75360 56-141).
Chain of PROP1 (Homo sapiens, UniProt O75360 56-141) (O75360 56-141): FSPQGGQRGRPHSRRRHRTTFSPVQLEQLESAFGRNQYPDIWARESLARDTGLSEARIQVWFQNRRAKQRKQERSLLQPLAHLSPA
The target of experiment [7] is PROP1 (Homo sapiens, UniProt O75360 56-141, R99H).
Chain of PROP1 (Homo sapiens, UniProt O75360 56-141, R99H) (O75360 56-141 R99H): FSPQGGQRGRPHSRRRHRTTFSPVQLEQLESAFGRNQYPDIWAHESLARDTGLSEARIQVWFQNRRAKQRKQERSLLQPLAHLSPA
Experiment [8] addresses PROP1 (Homo sapiens, UniProt O75360 56-141, F88S).
The target in experiment [9] is HOXB6 (Homo sapiens, UniProt P17509 132-218).
Chain of HOXB6 (Homo sapiens, UniProt P17509 132-218) (P17509 132-218): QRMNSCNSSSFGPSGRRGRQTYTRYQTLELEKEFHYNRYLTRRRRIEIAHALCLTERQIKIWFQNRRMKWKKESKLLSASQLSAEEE
The target of experiment [10] is ALX3 (Homo sapiens, UniProt O95076 139-225, N203Q).
Chain of ALX3 (Homo sapiens, UniProt O95076 139-225, N203Q) (O95076 139-225 N203Q): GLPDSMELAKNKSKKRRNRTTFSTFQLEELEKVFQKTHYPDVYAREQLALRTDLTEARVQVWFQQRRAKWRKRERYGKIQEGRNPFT
The target in experiment [11] is ALX3 (Homo sapiens, UniProt O95076 139-225).
Chain of ALX3 (Homo sapiens, UniProt O95076 139-225) (O95076 139-225): as the sequence (O95076 139-225 N203Q) above, with Q65N counted along it
In experiment [12] the target is ALX3 (Homo sapiens, UniProt O95076 139-225, L168Q).
Chain of ALX3 (Homo sapiens, UniProt O95076 139-225, L168Q) (O95076 139-225 L168Q): as the sequence (O95076 139-225 N203Q) above, with L30Q, Q65N counted along it
For experiment [13], the target named is ALX3 (Homo sapiens, UniProt O95076 139-225, L168V).
Chain of ALX3 (Homo sapiens, UniProt O95076 139-225, L168V) (O95076 139-225 L168V): as the sequence (O95076 139-225 N203Q) above, with L30V, Q65N counted along it
Experiment [14] addresses ALX3 (Homo sapiens, UniProt O95076 139-225, N203S).
Experiment [15] addresses HOXD13 (Homo sapiens, UniProt P35453 263-343, T313R).
Experiment [16] has as its target HOXD13 (Homo sapiens, UniProt P35453 263-343).
For experiment [17], the target named is HOXD13 (Homo sapiens, UniProt P35453 263-343, T313A).
Chain of HOXD13 (Homo sapiens, UniProt P35453 263-343, T313A) (P35453 263-343 T313A): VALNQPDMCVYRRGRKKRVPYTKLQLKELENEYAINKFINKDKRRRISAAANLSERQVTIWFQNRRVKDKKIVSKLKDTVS
In experiment [18] the target is T1, NKX2-6 (Homo sapiens, UniProt A6NCS4 118-204).
T1 sequence: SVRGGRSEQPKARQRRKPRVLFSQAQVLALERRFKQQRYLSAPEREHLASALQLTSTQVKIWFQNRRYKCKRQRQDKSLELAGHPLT

In experiment [19] the target is T2, NKX2-6 (Homo sapiens, UniProt A6NCS4 118-204, F151L).
T2 sequence: T1 sequence with F34L

Chain of HOXC10 (Homo sapiens, UniProt Q9NYD6 254-340) (Q9NYD6 254-340): as the sequence (Q9NYD6 254-340 K271E) above, with E18K counted along it
Chain of HOXD13 (Homo sapiens, UniProt P35453 263-343) (P35453 263-343): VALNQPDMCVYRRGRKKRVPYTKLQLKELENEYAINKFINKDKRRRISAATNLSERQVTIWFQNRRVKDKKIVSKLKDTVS
Chain of HOXD13 (Homo sapiens, UniProt P35453 263-343, T313R) (P35453 263-343 T313R): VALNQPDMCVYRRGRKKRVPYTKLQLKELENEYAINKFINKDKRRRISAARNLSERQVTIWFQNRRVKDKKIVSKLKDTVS
Chain of PROP1 (Homo sapiens, UniProt O75360 56-141, F88S) (O75360 56-141 F88S): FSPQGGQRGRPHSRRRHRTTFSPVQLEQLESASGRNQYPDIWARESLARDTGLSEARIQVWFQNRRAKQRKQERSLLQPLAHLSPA
Chain of HOXB6 (Homo sapiens, UniProt P17509 132-218, K202E) (P17509 132-218 K202E): as the sequence (P17509 132-218) above, with K71E counted along it
Chain of ALX4 (Homo sapiens, UniProt Q9H161 200-286, Q225E) (Q9H161 200-286 Q225E): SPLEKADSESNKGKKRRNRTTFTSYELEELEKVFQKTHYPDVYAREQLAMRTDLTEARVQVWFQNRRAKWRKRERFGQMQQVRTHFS
Chain of ALX3 (Homo sapiens, UniProt O95076 139-225, N203S) (O95076 139-225 N203S): as the sequence (O95076 139-225 N203Q) above, with Q65S counted along it
Chain of ALX4 (Homo sapiens, UniProt Q9H161 200-286) (Q9H161 200-286): as the sequence (Q9H161 200-286 Q225E) above, with E26Q counted along it

For the sequence AGCGCTTG, the binding signal was 10 upbm affinity estimate (log intensity, higher = more binding, comparable within an allelic series) in experiment [1]; 7.96 upbm affinity estimate (log intensity, higher = more binding, comparable within an allelic series) in [2]; 8.27 upbm affinity estimate (log intensity, higher = more binding, comparable within an allelic series) in [3]; 10.1 upbm affinity estimate (log intensity, higher = more binding, comparable within an allelic series) in experiment [4].

As to GACAGTAA, the binding signal in [1] is 11 upbm affinity estimate (log intensity, higher = more binding, comparable within an allelic series).

With GGGGGGAA, the binding signal in experiment [1] was 10 upbm affinity estimate (log intensity, higher = more binding, comparable within an allelic series); in [5] it was 9 upbm affinity estimate (log intensity, higher = more binding, comparable within an allelic series); in experiment [4], 9.95 upbm affinity estimate (log intensity, higher = more binding, comparable within an allelic series); in experiment [6], 6.74 upbm affinity estimate (log intensity, higher = more binding, comparable within an allelic series); in experiment [7], 6.57 upbm affinity estimate (log intensity, higher = more binding, comparable within an allelic series); in experiment [8], 6.2 upbm affinity estimate (log intensity, higher = more binding, comparable within an allelic series). For the same sequence, in experiment [9], the binding signal was 9.07 upbm affinity estimate (log intensity, higher = more binding, comparable within an allelic series).

With CGAAGGGC, the binding signal in [1] is 9.97 upbm affinity estimate (log intensity, higher = more binding, comparable within an allelic series); in [10], 7.68 upbm affinity estimate (log intensity, higher = more binding, comparable within an allelic series); in experiment [4] it was 10.1 upbm affinity estimate (log intensity, higher = more binding, comparable within an allelic series); in [11] it was 7.61 upbm affinity estimate (log intensity, higher = more binding, comparable within an allelic series); in experiment [12] it was 7.69 upbm affinity estimate (log intensity, higher = more binding, comparable within an allelic series); in [13] it was 7.8 upbm affinity estimate (log intensity, higher = more binding, comparable within an allelic series). Also, the binding signal in experiment [14] is 7.67 upbm affinity estimate (log intensity, higher = more binding, comparable within an allelic series).

For CTTTATTA, the binding signal in experiment [1] was 12.2 upbm affinity estimate (log intensity, higher = more binding, comparable within an allelic series); in experiment [15] it was 10.6 upbm affinity estimate (log intensity, higher = more binding, comparable within an allelic series); in [16], 11.8 upbm affinity estimate (log intensity, higher = more binding, comparable within an allelic series); in [4], 11.7 upbm affinity estimate (log intensity, higher = more binding, comparable within an allelic series); in [17], 11.5 upbm affinity estimate (log intensity, higher = more binding, comparable within an allelic series).

Take GTTTACGA: the binding signal was 12.2 upbm affinity estimate (log intensity, higher = more binding, comparable within an allelic series) in experiment [1]; 10.8 upbm affinity estimate (log intensity, higher = more binding, comparable within an allelic series) in [15]; 12.1 upbm affinity estimate (log intensity, higher = more binding, comparable within an allelic series) in experiment [16]; 11.6 upbm affinity estimate (log intensity, higher = more binding, comparable within an allelic series) in experiment [4]; 11.9 upbm affinity estimate (log intensity, higher = more binding, comparable within an allelic series) in experiment [17].

For the sequence AAAGCGGG, the binding signal in experiment [1] was 9.98 upbm affinity estimate (log intensity, higher = more binding, comparable within an allelic series); in [4], 10.1 upbm affinity estimate (log intensity, higher = more binding, comparable within an allelic series).

As for AGGCTTCC, the binding signal in experiment [1] is 10.1 upbm affinity estimate (log intensity, higher = more binding, comparable within an allelic series); in experiment [4], 10.1 upbm affinity estimate (log intensity, higher = more binding, comparable within an allelic series).

For the sequence GGTCCGCA, the binding signal in [1] was 10 upbm affinity estimate (log intensity, higher = more binding, comparable within an allelic series); in experiment [4] it was 10 upbm affinity estimate (log intensity, higher = more binding, comparable within an allelic series).

AACATTAT: the binding signal in [1] is 11.6 upbm affinity estimate (log intensity, higher = more binding, comparable within an allelic series); in [4], 11.3 upbm affinity estimate (log intensity, higher = more binding, comparable within an allelic series).

For the sequence AAATAAAA, the binding signal in experiment [1] is 11.9 upbm affinity estimate (log intensity, higher = more binding, comparable within an allelic series); in experiment [4] it was 11.1 upbm affinity estimate (log intensity, higher = more binding, comparable within an allelic series).

CCGAAGGA: the binding signal in [1] is 10 upbm affinity estimate (log intensity, higher = more binding, comparable within an allelic series); in experiment [4], 9.98 upbm affinity estimate (log intensity, higher = more binding, comparable within an allelic series).

Turning to GGGCTACC, the binding signal in [1] was 10 upbm affinity estimate (log intensity, higher = more binding, comparable within an allelic series); in experiment [4] it was 10.1 upbm affinity estimate (log intensity, higher = more binding, comparable within an allelic series).

With AATTGCAA, the binding signal in experiment [1] was 11.1 upbm affinity estimate (log intensity, higher = more binding, comparable within an allelic series); in [4], 11 upbm affinity estimate (log intensity, higher = more binding, comparable within an allelic series).

With CTTCGACC, the binding signal in experiment [1] is 9.95 upbm affinity estimate (log intensity, higher = more binding, comparable within an allelic series); in experiment [4], 10 upbm affinity estimate (log intensity, higher = more binding, comparable within an allelic series).

Take CGCCCCGA: the binding signal in experiment [1] is 10.1 upbm affinity estimate (log intensity, higher = more binding, comparable within an allelic series); in experiment [4], 9.97 upbm affinity estimate (log intensity, higher = more binding, comparable within an allelic series).

For ATAAAGAT, the binding signal was 11.6 upbm affinity estimate (log intensity, higher = more binding, comparable within an allelic series) in [1] and 11.1 upbm affinity estimate (log intensity, higher = more binding, comparable within an allelic series) in experiment [4].

On to CGCTGGGC, for which the binding signal in [1] is 10 upbm affinity estimate (log intensity, higher = more binding, comparable within an allelic series); in experiment [18] it was 9.13 upbm affinity estimate (log intensity, higher = more binding, comparable within an allelic series); in [4] it was 9.98 upbm affinity estimate (log intensity, higher = more binding, comparable within an allelic series); in [19], 9.22 upbm affinity estimate (log intensity, higher = more binding, comparable within an allelic series).
